Our source for the growth values is PubChem BioAssay (NCI).

The panel holds about 83,000 compounds, 20% with a hit somewhere; the sample as a whole holds those more often.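 Cell lines were cultured in 96-well plates, exposed to a single compound concentration, and assessed for percent growth 48 hours later.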 A number with no mark means an inactive call. The source made the active and inactive calls. The calls were made as follows: active = growth percent below 10; inactive = the rest.

This assay concerns HL-60(TB) leukemia. The assay can be described thus: NCI-60 one-dose screen, 48 h (100 = growth as untreated, 0 = no growth, -100 = all killed). To be noted: 10 µM unless noted.
Take `CCCCNC(=O)c1ccc2c(c1)nc(-c1ccccc1)n2C1CCCCC1`: the growth is 115%.

As to `O=C(Nc1cc(Nc2ncccc2-c2ncnc3nc[nH]c23)ccc1F)c1cc(C(F)(F)F)cc(C(F)(F)F)c1`, the growth was -11.3% (active).

For the compound `O=C(Nc1ccc(OS(=O)(=O)c2ccccc2)cc1)C1CCCCC1`, the growth was 94%. The value for `C[C@@H]1N=C(c2ccc(Cl)cc2Cl)Nc2nc3ccccn3c2C1=O` was 0.461% (active); that for `COc1cc2c(=O)n(CCN)c3c4cc5c(cc4ccc3c2cc1OC)OCO5` was -64.9% (active). Next, `O=c1c2cc(F)ccc2sc2c(NCCN3CCOCC3)nc3ccccc3c12`: 65.3%; `O=c1[nH]c(=O)n(Cc2ccc(F)cc2)cc1F`: 88.7% [50 µM]; `O=C1NC(=Nc2ccc(O)cc2)S/C1=C\c1cccc(Cl)c1`: 22.9%. Next, `COc1ccc(-c2cc(-c3ccc(OC)c(OC)c3)nc(SCCCC(=O)NO)n2)cc1`: -34.9% (active); `CC(C)(C)n1cc(-c2ccnc(NCCNS(=O)(=O)c3ccccc3)c2)c(-c2cccc(O)c2)n1`: 45%; `COC(=O)C1=C(C)NC(C)=C(C(=O)OC)C(N2C(=O)CCC2=O)C1` (stereo not given): 90.8%. As for `O=C(CS)OCC(COC(=O)CS)(COC(=O)CS)COC(=O)CS`, the growth was 67.2%. The value for `O=C(CCCCC(=O)Nc1ccc2c(c1)/C(=C/c1ccc[nH]1)C(=O)N2)NO` was 107%. Take `O=[N+]([O-])c1cccc(-c2nc3sccn3c2-c2ccnc(NCCNS(=O)(=O)c3ccc(C(F)(F)F)cc3)n2)c1`: the growth is 16%. Turning to `COc1ccc(C(=O)/C=C/c2cc3ccccc3n3nnnc23)cc1`, the growth is 92.1%. The value for `NC(=S)N/N=C\c1nccc2c(C(F)(F)F)cccc12` was -24.8% (active).

Consider `Cc1ccc(N=Nc2c(N)nc(N)[nH]c2=O)cc1C`, for which the growth was 97.3%. The value for `CC(=O)OCC1CCCO1` (stereo not given) was 84.7%; that for `O=C1NC(=O)C(c2ccccc2)(c2ccccc2)N1Cc1cn(-c2c3ccccc3nc3ccccc23)nn1` was 73.3%.

For the compound `CCc1nc(N)nc(N)c1C#CC(C)c1ccc(-c2ccncc2)cc1Cl` (stereo not given), the growth was -19.9% (active).

As for `C=C1CCC2C3(C)COC(c4ccc(NC(C)=O)cc4)OC3CCC2(C)C1C/C=C1/C(=O)OCC1O` (stereo not given), the growth was 32.8%. With `COc1ccc(Cl)cc1Nc1nc(C(F)(F)F)ccc1C(=O)NN`, the growth was 23.3%. The value for `C#CC(F)(F)[C@]1(O)CCC2C3CCC4=CC(=O)CCC4=C3[C@@H](c3ccc(N(C)C)cc3)C[C@@]21C` (stereo not given in full) was 56%; that for `Cc1nn(-c2nc(-c3cc4ccccc4oc3=O)cs2)c(C)c1N=Nc1ccccc1` was 101%. For `C=CCNC(=O)/C(=C/c1cccc([N+](=O)[O-])c1)NC(=O)c1ccccc1`, the growth was 137%. Consider `CCCCCCCSc1ccc(C(=O)O)cc1`, for which the growth was 98.6%.

In the case of `Nc1n[nH]c2ccc([C@@H]3Nc4ccc5[nH]ncc5c4[C@H]4[C@H]5CCC(C5)[C@H]43)cc12`, the growth is -41.5% (active). With `S=c1nc(-c2ccccn2)c(-c2ccccn2)n[nH]1`, the growth was 92.8%.

Take `Nc1cccc(S(=O)(=O)c2cccc(N)c2)c1`: the growth is -10.6% (active). Next, `CN(C)CC(=O)c1ccc2cc(Br)c3ccccc3c2c1`: 53.4%; `COCCc1n(Cc2ccc3ccccc3c2)c2ccccc2[n+]1Cc1ccc2ccccc2c1`: -62.4% (active); `CCCC/C(CC)=N\NS(=O)(=O)c1ccc([N+](=O)[O-])cc1`: 92.2%. As to `CCOC(=O)C1(C)CCCC1N` (stereo not given), the growth was 98.5%. Next, `COC(=O)C1Cc2ccccc2CN1C(=O)c1ccc2c(c1)Cc1ccccc1-2` (stereo not given): 13.4% [50 µM].

In the case of `OC(c1cccc(-n2ccc(C(F)(F)F)n2)c1)c1cnccc1NC1CCCCCC1` (stereo not given), the growth is -35.7% (active).

As to `Oc1ccc(-c2nc3ccccc3s2)cc1CN(Cc1ccccn1)Cc1ccccn1`, the growth was 1.27% (active). Regarding `O=c1oc2ccccc2cc1-c1nn(-c2ccccc2)cc1-c1nn[nH]n1`, the growth is 96.8%.

As for `COc1cccc(-c2nc(-c3ccc(NS(=O)(=O)c4ccccc4)cc3)[nH]c2-c2ccnc(Br)c2)c1`, the growth is -11.5% (active). In the case of `COc1cc(OC)c(C(=O)/C=C/c2cccc(C#N)c2)c(OC)c1`, the growth is -8.6% (active).

Turning to `COc1ccc(C(=O)c2nc3ccccc3n2CC(=O)c2ccc(F)cc2)cc1`, the growth is 79.5%.
